# Screening data (PubChem BioAssay)
# In the library only some 20% were active in any assay of this set; here they are far more common.
# HCMV inh: qHTS Assay for inhibitors of the human cytomegalovirus (HCMV); actives 4.5% (n = 410,000); activity change, negative = inhibition, % at 57.5 µM; HFF cells, HCMV-luciferase reporter, 72 h; stronger effect = lower value; in the data active = activity change below about -60%; inconclusive = no clear call, values can overlap the other calls; inactive = above about -39%
#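 After 16 h attachment at 37C, HFF cells received test compound and HCMV-luciferase (1 PFU/cell); reporter luminescence read 72 h later, data normalized against buffer-only and known inhibitor Salinomycin.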
# Shiga inhibitor: A qHTS for Small Molecule Inhibitors of Shiga Toxin; Vero cells, Shiga toxin protein synthesis inhibition reporter; inhibition, % at 38.7 µM; actives 9.2% (n = 290,000); in the data active = inhibition mostly above about 28%, no sharp cut-off; inactive = mostly below about 43%
# Pf growth 48h: Primary qHTS for delayed death inhibitors of the malarial parasite plastid, 48 hour incubation. AID 504832, 2011. Potency, µM (titrated, usually from 28.7 µM), hits mostly inhibitors. P. falciparum luciferase growth in erythrocytes, 48 h. actives 5.9% (n = 310,000)
#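 First compound was added to culture medium, then infected red cells at 0.1% parasitemia and 2% hematocrit (final). After incubation at 37 C under 5% CO2, luciferase detection reagent was dispensed and light output recorded.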
# Pf growth 96h: Primary qHTS for delayed death inhibitors of the malarial parasite plastid, 96 hour incubation; P. falciparum luciferase reporter growth, 96 h; Potency, µM (top dose mostly 28.7 µM), usual class: inhibitors; actives 6.9% (n = 320,000); AID 504834, 2011
#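 Erythrocytes infected with luciferase-expressing P. falciparum were dispensed at 2% hematocrit and 0.05% parasitemia (final), then incubated with compounds 96 hours at 37 C in 5% CO2. Luminescence after detection reagent addition reported growth.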
# CHX counter: Cycloheximide Counterscreen for Small Molecule Inhibitors of Shiga Toxin; cell reporter, cycloheximide protein synthesis inhibition counterscreen; max response, %; actives 12% (n = 300,000); in the data active = max response mostly above about 13%, no sharp cut-off; inactive = mostly below about 14%; also: read at 38.3 µM for the half of the compounds with a filed dose
# Hits are given with their value; - = inactive; ? = inconclusive; . = no result shown; [ ] = another dose, or the depositor's remark. Unless noted, calls follow the shape of the dose curve; as a rule, active = well fitted inhibition curve with a large enough effect; inconclusive = small, poorly fitted or top-dose-only effect, or another doubt; inactive = no such curve, though single readings can be large or run the other way.
SMILES,HCMV inh,Shiga inhibitor,Pf growth 48h,Pf growth 96h,CHX counter
O=C(COC(=O)c1n[nH]c2ccccc12)NCCc1ccccc1,-,.,.,.,.
CCCC(C(=O)OCC)P(=O)(c1ccccc1)c1ccccc1 (configuration not stated),-,-,.,?,-
O=Cc1ccc(OCc2ccc3ccccc3c2)cc1,-,.,-,?,54
C=C[C@@H]1c2cc(C)ccc2N(S(=O)(=O)c2ccc(C)cc2)[C@H](c2ccccc2)C1(C#N)S(=O)(=O)c1ccccc1 (some centres not stated),-,.,.,.,.
Cc1cc(Nc2ccccc2)nc(NCc2ccccc2)n1,-66,-,0.59µM,?,-
Cc1cc2c(NC(=O)Nc3ccc(C(C)(C)C)cc3)cccc2nn1,-,-,?,12µM,-
O=C(NCCCc1ccccc1)c1cccc([N+](=O)[O-])c1,-,-,-,-,22
CCOC(=O)c1nn(-c2ccc(Cl)cc2)cc1O,-,101,-,-,56
Cc1cc(C)n(/N=C/c2ccc(C(C)C)cc2)c(=O)c1C#N,-,-,1.85µM,?,-
CCOC(=O)c1c(NC(=O)C(F)(OC)C(F)(F)F)sc(C(=O)N2CCCCC2)c1C (configuration not stated),-,-,11.7µM,-,-
COc1ccc(-n2c(=O)c3c(C)c(C)sc3n(Cc3ccc(F)cc3)c2=O)c(OC)c1,-,-,?,?,-
Cc1ccn2c(CN3CCOCC3)c(-c3ccccc3)nc2c1,-,47.7,-,-,28.0
Cn1c(CCCCCN)nc2ccccc21,-,-,?,10µM,-
Cc1ccc(-c2csc(NC(=O)C[n+]3cc(-c4ccc(C)cc4)n4c3CCC4)n2)cc1,-,-,?,-,-
CCC1(O)CCCC2C3CCC4CC(=O)CCC4(C)C3C(=O)CC21C (configuration not stated),-,.,.,.,.
O=C(Nc1ccc2oc(-c3cccnc3)nc2c1)c1ccc(Br)cc1,-,.,.,.,.
CC(C)C[C@@H](CN)NC(=O)c1nc[nH]c1C(=O)N[C@@H](CC(C)C)C(=O)CNC[C@H](C)NC(=O)c1nc[nH]c1C(=O)N[C@@H](C)C(=O)O,-,.,.,.,.
CCc1ccc(OCc2ccc(C(=O)NCc3ccccn3)o2)cc1,-,-,?,10µM,32
C[C@H](NC(=O)C1CCN(S(=O)(=O)c2ccccc2)CC1)C(=O)NC1CC1,-,.,.,.,.
c1cnc(N2CCN(c3ncnc4c3oc3ccccc34)CC2)nc1,.,-,-,.,-
CSCCC(NC(=O)c1ccccc1Cl)C(=O)NCC(c1cccs1)N(C)C (configuration not stated),-,.,?,-,.
O=C1NC(=S)N/C1=C/c1cccnc1,-63.3,-,-,?,-
Cn1ncc2c(Nc3ccc(-c4ccccc4)cc3)ncnc21,?,75.6,-,?,41.4
CC(C)C(=O)Nc1ccc(N2CCN(C(=O)c3cccs3)CC2)cc1,-,-,-,?,-
Cc1cccc(C(=O)O/N=C(\N)CS(=O)(=O)c2ccccc2)c1,-,-,-,-,15.6
SMILES,HCMV inh,Shiga inhibitor,Pf growth 48h,Pf growth 96h,CHX counter
C/C(Cn1cnc([N+](=O)[O-])n1)=N\NC(=O)c1ccc(O)cc1O,-,87,-,?,42
COc1ccc(C(=O)NNC(=O)c2ccc3ccccc3n2)cc1,-88.5,.,-,-,.
CCCc1c(C(=O)N/N=C/C(C)=C/c2ccco2)nnn1-c1nonc1N,?,-,-,?,-
Cc1cc(C(=O)COc2ncnc3sccc23)c(C)n1C,-,134,-,-,31
COc1ccc(-c2nn(-c3ccccc3)cc2CN(C)CCn2ccnc2C)c(F)c1,-,-,-,-,-
C(=N\N1CCN(c2ccccn2)CC1)/c1ccccn1,-,36.7,-,-,49.2
Cc1cccc(NC(=O)c2cccc(C(=O)Nc3cccc(C)n3)c2)n1,-,-,-,-,-
COc1ccc(Cl)cc1C(=O)Nc1cccc2ncccc12,-,.,?,0.23µM,-
CC(C)=CC(=O)OCC(=O)Nc1cccc([N+](=O)[O-])c1,-,-,-,-,-
CC(=O)Nc1ccc(C2=NN(c3ccccc3)C(c3ccccc3)C2)cc1 (configuration not stated),-,47,9.3µM,12µM,43
O=C(COc1ccc2ccccc2c1)N1CCCC1,-,78.9,-,-,39.8
N=c1oc2cc(O)ccc2cc1C(=O)Nc1ccc(Cl)cc1,-,114,-,-,43
